Each compound was assayed against T1, Tyrosine-protein kinase JAK3 (Homo sapiens) (UniProt P52333). Conditions: at 0.1 µM.
T1 sequence (whole entry): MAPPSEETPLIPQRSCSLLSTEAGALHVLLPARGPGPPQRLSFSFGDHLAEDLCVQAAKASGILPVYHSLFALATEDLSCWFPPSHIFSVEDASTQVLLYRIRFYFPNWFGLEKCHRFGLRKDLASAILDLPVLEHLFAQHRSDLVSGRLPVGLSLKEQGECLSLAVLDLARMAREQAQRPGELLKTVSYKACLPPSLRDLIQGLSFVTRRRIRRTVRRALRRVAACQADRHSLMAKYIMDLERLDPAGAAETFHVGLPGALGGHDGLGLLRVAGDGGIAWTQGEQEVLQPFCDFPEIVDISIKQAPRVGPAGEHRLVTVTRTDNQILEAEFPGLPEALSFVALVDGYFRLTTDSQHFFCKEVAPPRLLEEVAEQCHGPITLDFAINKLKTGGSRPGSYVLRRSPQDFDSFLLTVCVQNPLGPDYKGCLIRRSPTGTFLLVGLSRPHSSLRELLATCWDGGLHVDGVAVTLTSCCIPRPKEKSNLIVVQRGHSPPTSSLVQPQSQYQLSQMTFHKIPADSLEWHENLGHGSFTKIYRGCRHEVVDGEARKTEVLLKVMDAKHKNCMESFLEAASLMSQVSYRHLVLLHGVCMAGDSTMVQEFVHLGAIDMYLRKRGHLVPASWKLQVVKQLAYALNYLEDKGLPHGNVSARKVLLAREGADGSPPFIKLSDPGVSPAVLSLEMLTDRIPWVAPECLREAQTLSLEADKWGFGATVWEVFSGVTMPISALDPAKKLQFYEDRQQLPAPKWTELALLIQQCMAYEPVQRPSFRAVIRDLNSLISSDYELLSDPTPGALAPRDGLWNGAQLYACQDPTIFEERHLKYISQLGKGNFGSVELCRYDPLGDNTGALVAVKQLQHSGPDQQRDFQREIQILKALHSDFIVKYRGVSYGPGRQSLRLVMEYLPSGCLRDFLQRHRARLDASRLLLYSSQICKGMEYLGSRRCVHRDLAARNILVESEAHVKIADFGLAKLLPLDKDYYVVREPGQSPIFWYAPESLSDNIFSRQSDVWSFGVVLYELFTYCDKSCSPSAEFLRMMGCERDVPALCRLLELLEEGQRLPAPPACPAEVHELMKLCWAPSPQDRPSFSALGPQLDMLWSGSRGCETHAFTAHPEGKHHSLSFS

Row | SMILES | inhibition [%]
1 | COc1ccc(CNC(=O)c2ccc(-c3cc(-c4nnc(C)o4)ccc3C)cc2)cc1 | 1.7
2 | Fc1ccc(-c2cc(-c3c[nH]nc3-c3ccccn3)ccn2)cc1 | -0.89
3 | CS(=O)(=O)CCNCc1ccc(-c2ccc3ncnc(Nc4ccc(OCc5ccccc5)c(C(F)(F)F)c4)c3c2)o1 | -4.36
4 | COc1ccc2c(-c3ccnc(Nc4cccc(OC(F)(F)F)c4)n3)cnn2n1 | -0.93
5 | c1ccc(-c2nc3n(c2-c2ccc4c(c2)OCO4)CCC3)nc1 | -0.19
6 | COc1ccc(-c2cc(-c3c[nH]nc3-c3ccccn3)ccn2)cc1 | -1.18
7 | COc1ccc(-c2cc3c(N)ncnc3o2)cc1 | -0.88
8 | FC(F)(F)c1cccc(-c2nn3ncccc3c2-c2ccnc(Nc3ccc4c(c3)OCCO4)n2)c1 | -0.61
9 | N#Cc1c(NC(=O)CN2CCOCC2)sc2c1CCCC2 | -0.09
10 | COC(=O)Nc1nc2ccc(Oc3ccc(NC(=O)Nc4cccc(Cl)c4)cc3)cc2[nH]1 | -0.87
11 | CN1CCC(n2cnc(-c3ccc(F)cc3)c2-c2ccnc(Nc3ccccc3)n2)CC1 | -0.54
12 | Clc1ccc(-c2nn3ncccc3c2-c2ccnc(Nc3ccccc3)n2)cc1 | 0.42
13 | COc1ccc(-c2nn3ncccc3c2-c2ccnc(Nc3ccc4c(c3)OCCO4)n2)cc1 | -1.66
14 | Nc1nc(-c2ccc(F)cc2)c(-c2ccc3ncccc3n2)s1 | -0.98
15 | COc1ccc2[nH]c3c4[nH]c5ccc(OC)cc5c4c4c(c3c2c1)C(=O)NC4=O | -1.14
16 | Cc1ccc(O)cc1Nc1ccnc2cc(-c3ccccn3)ccc12 | -1.06
17 | NS(=O)(=O)c1ccc(N/N=C2\C(=O)Nc3ccc4ncccc4c32)cc1 | 14.2

Row | SMILES | inhibition [%]
18 | CCN1CCC(CC(=O)Nc2n[nH]c3nnc(-c4cccc(F)c4F)cc23)CC1 | -2.12
19 | COc1cccc(-c2c[nH]c3c(N/N=C/c4ccncc4)ncnc23)c1 | 0.32
20 | NC(=O)c1sc(-n2cnc3ccc(C(F)(F)F)cc32)cc1OCc1ccccc1Br | -1.41
21 | CC(C)COC(=O)c1ccc2c(c1)/C(=C/Nc1ccc(S(N)(=O)=O)cc1)C(=O)N2 | 2.41
22 | CCn1c(-c2nonc2N)nc2cnc(Oc3cccc(NC(=O)c4ccc(N(C)C)cc4)c3)cc21 | -0.01
23 | Fc1cccc(COc2ccc(Nc3ncnc4sc(-c5ccco5)cc34)cc2Cl)c1 | -3.93
24 | CC(=O)NCc1cccc(C#Cc2cncnc2Nc2ccc(OCc3cccc(F)c3)c(Cl)c2)c1 | -0.21
25 | CS(=O)(=O)CCNCc1coc(-c2ccc3ncnc(Nc4ccc(OCc5ccccc5)cc4)c3c2)c1 | -1.53
26 | Cc1ccc2c(-c3ccnc(Nc4ccccc4)n3)c(-c3ccc(F)cc3)nn2n1 | -0.48
27 | O=S(=O)(CCNCc1ccc(-c2ccc3ncnc(Nc4ccc(OCc5cccc(F)c5)c(Cl)c4)c3c2)o1)c1ccccc1 | -3.52
28 | CCNC(=O)O[C@H]1CN[C@H](C#Cc2cc3ncnc(Nc4ccc(OCc5cccc(F)c5)c(Cl)c4)c3s2)C1 | -1.24
29 | c1ccc(COc2ccc(Nc3ncnc4ccc(-c5ccco5)cc34)cc2)cc1 | -2.56
30 | COC(=O)c1sc(-n2cnc3cc(OC)c(OC)cc32)cc1OCc1ccccc1C(F)(F)F | 0.11
31 | Cc1cccc2c1NC(=O)/C2=N\Nc1ccc(S(N)(=O)=O)cc1 | 0
32 | CC(=O)Nc1cccc(C#Cc2cncnc2Nc2ccc(OCc3cccc(F)c3)c(Cl)c2)c1 | 0.59
33 | CCn1c(-c2nonc2N)nc2ccccc21 | -0.66

What follows are compounds tested against T1, Tyrosine-protein kinase JAK3 (Homo sapiens). Conditions: at 1 µM.

Row | SMILES | inhibition [%]
34 | COc1ccc(CNC(=O)c2ccc(-c3cc(-c4nnc(C)o4)ccc3C)cc2)cc1 | 3
35 | Fc1ccc(-c2cc(-c3c[nH]nc3-c3ccccn3)ccn2)cc1 | -3.5
36 | CS(=O)(=O)CCNCc1ccc(-c2ccc3ncnc(Nc4ccc(OCc5ccccc5)c(C(F)(F)F)c4)c3c2)o1 | -1.51
37 | COc1ccc2c(-c3ccnc(Nc4cccc(OC(F)(F)F)c4)n3)cnn2n1 | 2.75
38 | c1ccc(-c2nc3n(c2-c2ccc4c(c2)OCO4)CCC3)nc1 | -0.04
39 | COc1ccc(-c2cc(-c3c[nH]nc3-c3ccccn3)ccn2)cc1 | -0.62
40 | COc1ccc(-c2cc3c(N)ncnc3o2)cc1 | 0.39
41 | FC(F)(F)c1cccc(-c2nn3ncccc3c2-c2ccnc(Nc3ccc4c(c3)OCCO4)n2)c1 | 0.66
42 | N#Cc1c(NC(=O)CN2CCOCC2)sc2c1CCCC2 | 1.28
43 | COC(=O)Nc1nc2ccc(Oc3ccc(NC(=O)Nc4cccc(Cl)c4)cc3)cc2[nH]1 | -0.3
44 | CN1CCC(n2cnc(-c3ccc(F)cc3)c2-c2ccnc(Nc3ccccc3)n2)CC1 | 1.46
45 | Clc1ccc(-c2nn3ncccc3c2-c2ccnc(Nc3ccccc3)n2)cc1 | 2.99
46 | COc1ccc(-c2nn3ncccc3c2-c2ccnc(Nc3ccc4c(c3)OCCO4)n2)cc1 | -0.04
47 | Nc1nc(-c2ccc(F)cc2)c(-c2ccc3ncccc3n2)s1 | 1.8
48 | COc1ccc2[nH]c3c4[nH]c5ccc(OC)cc5c4c4c(c3c2c1)C(=O)NC4=O | 12.8
49 | Cc1ccc(O)cc1Nc1ccnc2cc(-c3ccccn3)ccc12 | 0.79
50 | NS(=O)(=O)c1ccc(N/N=C2\C(=O)Nc3ccc4ncccc4c32)cc1 | 67.7

Row | SMILES | inhibition [%]
51 | CCN1CCC(CC(=O)Nc2n[nH]c3nnc(-c4cccc(F)c4F)cc23)CC1 | 1.45
52 | COc1cccc(-c2c[nH]c3c(N/N=C/c4ccncc4)ncnc23)c1 | 24.9
53 | NC(=O)c1sc(-n2cnc3ccc(C(F)(F)F)cc32)cc1OCc1ccccc1Br | 0.92
54 | CC(C)COC(=O)c1ccc2c(c1)/C(=C/Nc1ccc(S(N)(=O)=O)cc1)C(=O)N2 | 45.5
55 | CCn1c(-c2nonc2N)nc2cnc(Oc3cccc(NC(=O)c4ccc(N(C)C)cc4)c3)cc21 | -1.1
56 | Fc1cccc(COc2ccc(Nc3ncnc4sc(-c5ccco5)cc34)cc2Cl)c1 | -1.55
57 | CC(=O)NCc1cccc(C#Cc2cncnc2Nc2ccc(OCc3cccc(F)c3)c(Cl)c2)c1 | 4.46
58 | CS(=O)(=O)CCNCc1coc(-c2ccc3ncnc(Nc4ccc(OCc5ccccc5)cc4)c3c2)c1 | 0.54
59 | Cc1ccc2c(-c3ccnc(Nc4ccccc4)n3)c(-c3ccc(F)cc3)nn2n1 | 2.61
60 | O=S(=O)(CCNCc1ccc(-c2ccc3ncnc(Nc4ccc(OCc5cccc(F)c5)c(Cl)c4)c3c2)o1)c1ccccc1 | -1.28
61 | CCNC(=O)O[C@H]1CN[C@H](C#Cc2cc3ncnc(Nc4ccc(OCc5cccc(F)c5)c(Cl)c4)c3s2)C1 | 1.79
62 | c1ccc(COc2ccc(Nc3ncnc4ccc(-c5ccco5)cc34)cc2)cc1 | -0.1
63 | COC(=O)c1sc(-n2cnc3cc(OC)c(OC)cc32)cc1OCc1ccccc1C(F)(F)F | 10.7
64 | Cc1cccc2c1NC(=O)/C2=N\Nc1ccc(S(N)(=O)=O)cc1 | 4.14
65 | CC(=O)Nc1cccc(C#Cc2cncnc2Nc2ccc(OCc3cccc(F)c3)c(Cl)c2)c1 | 4.13
66 | CCn1c(-c2nonc2N)nc2ccccc21 | 1.16

Source: ChEMBL document CHEMBL1961873, “Compounds: GSK PKIS; Assays: Nanosyn kinase panel” (2012)
